# Data from PubChem BioAssay AID1159580 (chemical genetic matrix, 2015).
# “And” between values parts separate entries of the source, which are not always exact repeats. Equal values may be shown once. Out of some 5,500 compounds screened, about 2,000 (36%) were called active. Roughly 18% stayed inconclusive and do not appear here. No stated cut-off is given here; in the data, active means normalized growth mostly below about 0.91 (no sharp cut-off); inconclusive means no clear call, values can overlap the other calls; inactive means mostly above about 0.92. Some of the results follow. The source holds several records for some structures; these can differ, active in one and inactive in another.
# Experiment: chemical genetic growth profiling, strain panel (AID 1159580);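 further: tested at 20 µM; growth read once vehicle control cultures reached saturation at 30 °C; 1 = growth at the plate median or of vehicle wells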
# Conditions: S. cerevisiae deletion strains, growth OD
structure (smiles),measurement,setting,value
Cc1cc2c(C(C)C)c(O)c(O)c(C=O)c2c(O)c1-c1c(C)cc2c(C(C)C)c(O)c(O)c(C=O)c2c1O,normalized growth,"locus YAL013W, strain DEP1, stronger effect = lower value",0.328 (active) and 0.919 (inactive)
same,normalized growth,"locus YAL021C, strain ccr4, stronger effect = lower value",0.423 (active) and 0.368 (active)
same,normalized growth,"locus YAL026C, strain drs2, stronger effect = lower value",0.446 (active) and 0.519 (active)
same,normalized growth,"locus YAL030W, strain snc1, stronger effect = lower value",0.842 (active) and 0.874 (active)
same,normalized growth,"locus YBL061C, strain skt5, stronger effect = lower value",0.762 (active) and 0.747 (active)
same,normalized growth,"locus YBR009C, strain hhf1, stronger effect = lower value",0.779 (active) and 0.854 (active)
same,normalized growth,"locus YBR021W, strain FUR4, stronger effect = lower value",0.953 (inactive) and 0.977 (inactive)
same,normalized growth,"locus YBR023C, strain chs3, stronger effect = lower value",0.715 (active) and 0.692 (active)
same,normalized growth,"locus YBR171W, strain sec66, stronger effect = lower value",0.862 (active) and 0.922 (inactive)
same,normalized growth,"locus YBR229C, strain ROT2, stronger effect = lower value",0.936 (inactive) and 0.948 (inactive)
same,normalized growth,"locus YBR231C, strain swc5, stronger effect = lower value",0.637 (active) and 0.64 (active)
same,normalized growth,"locus YBR279W, strain paf1, stronger effect = lower value",0.778 (active) and 0.751 (active)
same,normalized growth,"locus YCL011C, strain gbp2, stronger effect = lower value",0.819 (active) and 0.854 (active)
same,normalized growth,"locus YCL016C, strain dcc1, stronger effect = lower value",0.842 (active) and 0.831 (active)
same,normalized growth,"locus YCL029C, strain bik1, stronger effect = lower value",0.798 (active) and 0.939 (inactive)
same,normalized growth,"locus YCL061C, strain MRC1, stronger effect = lower value",0.845 (active)
same,normalized growth,"locus YCL069W, strain vba3, stronger effect = lower value",0.813 (active) and 0.879 (active)
same,normalized growth,"locus YCR088W, strain abp1, stronger effect = lower value",0.842 (active) and 0.919 (active)
same,normalized growth,"locus YDL005C, strain med2, stronger effect = lower value",0.971 (inactive)
same,normalized growth,"locus YDL035C, strain GPR1, stronger effect = lower value",0.662 (active) and 0.799 (active)
same,normalized growth,"locus YDL040C, strain nat1, stronger effect = lower value",0.943 (inactive) and 0.953 (inactive)
same,normalized growth,"locus YDL074C, strain BRE1, stronger effect = lower value",0.589 (active) and 0.751 (active)
same,normalized growth,"locus YDL101C, strain DUN1, stronger effect = lower value",0.742 (active) and 0.847 (active)
same,normalized growth,"locus YDL134C, strain PPH21, stronger effect = lower value",0.738 (active) and 0.848 (active)
same,normalized growth,"locus YDL185W, strain tfp1, stronger effect = lower value",0.926 (inactive) and 0.966 (inactive)
same,normalized growth,"locus YDL192W, strain arf1, stronger effect = lower value",0.689 (active) and 0.978 (inactive)
same,normalized growth,"locus YDR001C, strain nth1, stronger effect = lower value",0.881 (active) and 0.925 (inactive)
same,normalized growth,"locus YDR069C, strain doa4, stronger effect = lower value",0.53 (active) and 0.604 (active)
same,normalized growth,"locus YDR101C, strain arx1, stronger effect = lower value",0.849 (active) and 0.943 (inactive)
same,normalized growth,"locus YDR137W, strain rgp1, stronger effect = lower value",0.161 (active) and 0.167 (active)
same,normalized growth,"locus YDR150W, strain NUM1, stronger effect = lower value",0.785 (active) and 0.912 (inactive)
same,normalized growth,"locus YDR159W, strain sac3, stronger effect = lower value",0.653 (active) and 0.717 (active)
same,normalized growth,"locus YDR162C, strain NBP2, stronger effect = lower value",0.342 (active) and 0.819 (active)
same,normalized growth,"locus YDR195W, strain ref2",0.84 (active) and 0.864 (inactive)
same,normalized growth,"locus YDR297W, strain sur2, stronger effect = lower value",0.79 (active) and 0.863 (active)
same,normalized growth,"locus YDR318W, strain mcm21, stronger effect = lower value",0.847 (active) and 0.965 (inactive)
same,normalized growth,"locus YDR334W, strain swr1, stronger effect = lower value",0.477 (active) and 0.674 (active)
same,normalized growth,"locus YDR335W, strain msn5, stronger effect = lower value",0.677 (active) and 0.769 (active)
same,normalized growth,"locus YDR388W, stronger effect = lower value",0.793 (active) and 0.972 (inactive)
same,normalized growth,"locus YDR392W, strain spt3, stronger effect = lower value",0.56 (active) and 0.438 (active)
same,normalized growth,"locus YDR502C, strain sam2, stronger effect = lower value",0.769 (active) and 0.937 (inactive)
same,normalized growth,"locus YEL003W, strain gim4, stronger effect = lower value",0.761 (active) and 0.805 (active)
same,normalized growth,"locus YEL037C, strain rad23, stronger effect = lower value",0.786 (active) and 0.813 (active)
same,normalized growth,"locus YEL061C, strain CIN8 (second series), stronger effect = lower value",0.814 (active) and 0.916 (inactive)
same,normalized growth,"locus YEL061C, strain CIN8, stronger effect = lower value",0.777 (active) and 0.853 (active)
same,normalized growth,"locus YER015W, strain faa2, stronger effect = lower value",0.649 (active) and 0.698 (active)
same,normalized growth,"locus YER016W, strain bim1, stronger effect = lower value",0.849 (active) and 0.883 (active)
same,normalized growth,"locus YER110C, stronger effect = lower value",0.943 (inactive) and 1.02 (inactive)
same,normalized growth,"locus YER111C, strain swi4, stronger effect = lower value",0.456 (active) and 0.668 (active)
same,normalized growth,"locus YER155C, strain BEM2 (second series), stronger effect = lower value",0.674 (active) and 0.758 (active)
same,normalized growth,"locus YER155C, strain BEM2, stronger effect = lower value",0.865 (active) and 0.912 (active)
same,normalized growth,"locus YER167W, strain BCK2, stronger effect = lower value",0.83 (active) and 0.895 (active)
same,normalized growth,"locus YFR010W, strain ubp6, stronger effect = lower value",0.644 (active) and 0.732 (active)
same,normalized growth,"locus YGL078C, strain dbp3, stronger effect = lower value",0.976 (inactive) and 1.01 (inactive)
same,normalized growth,"locus YGL086W, strain mad1, stronger effect = lower value",0.937 (inactive)
same,normalized growth,"locus YGL167C, strain pmr1, stronger effect = lower value",0.868 (active) and 0.833 (active)
same,normalized growth,"locus YGL173C, strain kem1, stronger effect = lower value",0.564 (active) and 0.591 (active)
same,normalized growth,"locus YGL227W, strain vid30, stronger effect = lower value",0.953 (inactive) and 0.989 (inactive)
same,normalized growth,"locus YGL240W, strain doc1, stronger effect = lower value",0.892 (inactive) and 0.952 (inactive)
same,normalized growth,"locus YGL248W, strain PDE1, stronger effect = lower value",0.764 (active) and 0.805 (active)
same,normalized growth,"locus YGL253W, strain hxk2, stronger effect = lower value",0.629 (active) and 0.698 (active)
same,normalized growth,"locus YGR078C, strain PAC10, stronger effect = lower value",0.776 (active)
same,normalized growth,"locus YGR135W, strain pre9, stronger effect = lower value",0.821 (active) and 0.901 (inactive)
same,normalized growth,"locus YGR229C, strain SMI1, stronger effect = lower value",0.126 (active)
same,normalized growth,"locus YGR252W, strain gcn5, stronger effect = lower value",0.806 (inactive) and 0.95 (inactive)
same,normalized growth,"locus YHR013C, strain ard1, stronger effect = lower value",0.651 (active) and 0.608 (active)
same,normalized growth,"locus YHR027C, strain rpn1, stronger effect = lower value",0.56 (active) and 0.593 (active)
same,normalized growth,"locus YHR030C, strain SLT2, stronger effect = lower value",0.64 (active) and 0.992 (inactive) and 0.854 (active)
same,normalized growth,"locus YHR079C, strain IRE1 (second series), stronger effect = lower value",0.841 (active) and 0.953 (inactive)
same,normalized growth,"locus YHR079C, strain IRE1, stronger effect = lower value",1.01 (inactive)
same,normalized growth,"locus YHR094C, strain hxt1, stronger effect = lower value",0.979 (inactive) and 1 (inactive)
same,normalized growth,"locus YHR129C, strain ARP1, stronger effect = lower value",0.731 (active) and 0.811 (active)
same,normalized growth,"locus YHR142W, strain chs7, stronger effect = lower value",0.537 (active) and 0.619 (active)
same,normalized growth,"locus YHR200W, strain rpn10, stronger effect = lower value",0.876 (active) and 0.977 (inactive)
same,normalized growth,"locus YIL066C, strain RNR3, stronger effect = lower value",0.6 (active) and 0.744 (active)
same,normalized growth,"locus YIL073C, strain SPO22, stronger effect = lower value",0.421 (active) and 0.743 (inactive)
same,normalized growth,"locus YIL125W, strain kgd1, stronger effect = lower value",1.05 (inactive) and 0.996 (inactive)
same,normalized growth,"locus YIR030C, strain dcg1, stronger effect = lower value",0.89 (active) and 0.994 (inactive)
same,normalized growth,"locus YJL092W, strain hpr5, stronger effect = lower value",0.799 (active) and 0.852 (active)
same,normalized growth,"locus YJL095W, strain BCK1 (second series), stronger effect = lower value",0.644 (active) and 0.629 (active)
same,normalized growth,"locus YJL095W, strain BCK1, stronger effect = lower value",0.534 (active) and 0.961 (inactive) and 0.744 (active)
same,normalized growth,"locus YJL115W, strain asf1, stronger effect = lower value",0.794 (active) and 0.86 (active)
same,normalized growth,"locus YJL129C, strain trk1, stronger effect = lower value",0.897 (inactive) and 0.937 (inactive)
same,normalized growth,"locus YJL134W, strain LCB3, stronger effect = lower value",0.875 (active) and 0.934 (inactive)
same,normalized growth,"locus YJL154C, strain vps35, stronger effect = lower value",0.857 (active) and 0.853 (active)
same,normalized growth,"locus YJL164C, strain tpk1, stronger effect = lower value",0.774 (active) and 0.762 (active)
same,normalized growth,"locus YJL166W, strain qcr8, stronger effect = lower value",0.75 (active) and 0.82 (active)
same,normalized growth,"locus YJL168C, strain set2, stronger effect = lower value",0.935 (inactive) and 0.981 (inactive)
same,normalized growth,"locus YJL187C, strain SWE1 (second series), stronger effect = lower value",0.553 (active) and 0.71 (active)
same,normalized growth,"locus YJL187C, strain SWE1, stronger effect = lower value",0.804 (active)
same,normalized growth,"locus YJR043C, strain POL32, stronger effect = lower value",0.594 (active) and 0.749 (active)
